From PubChem BioAssay
For some assays here: Potency and affinity values are given separately. Active and inactive are the calls of the source.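 The calls were made as follows, unless noted: active = membrane potential signal rise above negative control mean plus 3 SD in both duplicates, also active in the earlier TRPC4 screen; inactive = the rest.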

Key:
[1] = test system: TRPC4 beta (transient receptor potential cation channel C4), mouse; experiment: TRPC4 cation channel opening, retest – cell-based, Fluo4 calcium, HEK293 TRPC4beta/mu-opioid, duplicates, 10 µM, confirmation (AID 2426;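 active = fluorescence ratio normalized to control raised more than 50% in primary screen plus both repeat runs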;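 as to activation: percent rise of integrated ratio over buffer wells lacking compound which define 0%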); settings: Fluo4 calcium fluorescence, at 10 µM; stronger effect = higher value
[2] = test system: transient receptor potential cation channel C4 beta (TRPC4), mouse; experiment: TRPC4 cation channel opening, second retest – cell-based, second round, Fluo4, HEK293 TRPC4beta/mu-opioid, 1 µM, confirmation (AID 2461;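 active = primary screen active and over 50% activation in each of two duplicate runs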); settings: Fluo4 calcium fluorescence, at 1 µM; stronger effect = higher value
[3] = test system: TRPC4 (transient receptor potential cation channel C4 beta), mouse; experiment: potentiation of DAMGO EC20 TRPC4 response – cell-based, second round, Fluo-4, HEK293 TRPC4beta/mu-opioid, 1 µM, confirmation (AID 2554;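 active = primary screen hit whose fluorescence ratio, in both repeats, exceeds the weak agonist control mean by 3 SD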); settings: DAMGO EC20, Fluo-4 calcium flux, at 1 µM; stronger effect = higher value
[4] = test system: TRPC4 beta (transient receptor potential cation channel C4), mouse; experiment: potentiation of DAMGO EC20 TRPC4 response – cell-based, Fluo-4, HEK293 TRPC4beta/mu-opioid, confirmation (AID 2555;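 active = primary screen hit whose calcium fluorescence ratio, in both repeats, exceeds the weak agonist control mean by 3 SD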); settings: DAMGO EC20, Fluo-4 calcium flux, at 10 µM; stronger effect = higher value
[5] = target: Short transient receptor potential channel 4 (Mus musculus) (UniProt Q9QUQ5); experiment: blockers of DAMGO-evoked TRPC4 calcium flux – cell-based, Fluo4, HEK293 TRPC4beta/mu-opioid, confirmation (AID 2636;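 active = calcium signal cut by more than 3 SD below the full-agonist control yet still positive, in both repeats and the earlier primary screen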); settings: at 10 µM; stronger effect = higher value
[6] = target: Short transient receptor potential channel 4 (Mus musculus) (UniProt Q9QUQ5); experiment: blockers of DAMGO-evoked TRPC4 calcium flux – cell-based, second round, Fluo4, HEK293 TRPC4beta/mu-opioid, 1 µM, confirmation (AID 2637;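 active = calcium signal ratio cut to more than 3 SD under the fully stimulated control mean yet still positive, in both repeats and the primary screen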;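 as to inhibition: percent of integrated ratio relative to wells lacking test compound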); settings: at 1 µM; stronger effect = higher value
[7] = target: Short transient receptor potential channel 4 (Mus musculus) (UniProt Q9QUQ5); experiment: calcium entry via TRPC4 opening agents – cell-based, HEK293 TRPC4/mu-opioid, Fluo-4 calcium, dose response (AID 434937;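 active = primary screen activator hit with a dose response curve and TRPC4 channel activation at any tested dose; inactive = no activation, no dose response, or not a primary hit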)
[8] = target: Short transient receptor potential channel 4 (Mus musculus) (UniProt Q9QUQ5); experiment: potentiation of DAMGO-evoked TRPC4 calcium signal – cell-based, HEK293 TRPC4/mu-opioid, Fluo-4 calcium, EC20 DAMGO, dose response (AID 434941;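 active = earlier screen potentiator hit that boosts the TRPC4 ion channel at some dose, with a dose response; inactive = no potentiation, no dose response, or not a prior hit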;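 also: calcium entry triggered by an EC20 dose of DAMGO at the co-expressed mu-opioid receptor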)
[9] = target: Short transient receptor potential channel 6 (Mus musculus) (UniProt Q61143); experiment: TRPC6 blockade by TRPC4 inhibitor hits – cell-based, HEK293, membrane potential dye, duplicate, selectivity assay for TRPC4 inhibitor project, confirmation (AID 434948;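 active = active in primary screen and both duplicates, each dropping signal beyond three positive-control SD with fluorescence still positive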); settings: HEK293 TRPC6, membrane potential dye fluorescence, at 10 µM, stimulated with maximal-effect acetylcholine; stronger effect = higher value
[10] = target: Short transient receptor potential channel 6 (Mus musculus) (UniProt Q61143); experiment: TRPC6 opening by TRPC4 activator hits – cell-based, HEK293, membrane potential dye, duplicate, selectivity assay for TRPC4 activator project, confirmation (AID 434950); settings: HEK293 TRPC6, membrane potential fluorescence, at 10 µM; activation: stronger effect = higher value; outcome: activation
[11] = target: Short transient receptor potential channel 6 (Mus musculus) (UniProt Q61143); experiment: positive modulators of mouse TRPC6 channel – HEK293 cells, membrane potential dye, duplicate, selectivity assay for TRPC4 potentiator project, confirmation (AID 434952;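 active = compound raising the membrane signal above positive-control mean plus 3 SD in both repeats, and a primary screen hit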); settings: HEK293 TRPC6, membrane potential dye fluorescence, at 10 µM, maximal acetylcholine added after compound; stronger effect = higher value
[12] = target: Short transient receptor potential channel 4 (Mus musculus) (UniProt Q9QUQ5); experiment: calcium flux activators in TRPC4/5HT1a cells, counter-screen for TRPC4 activator project, cell-based, second counter screen, HEK293 TRPC4/5HT1a, Fluo-4 (AID 434977;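 active = calcium signal rise above buffer-control mean plus 5 SD in both duplicates, and also a hit in the primary screen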); settings: Fluo-4 calcium flux, at 10 µM; stronger effect = higher value
[13] = serotonin-gated TRPC4 signal block – cell-based, second counter screen, HEK293 TRPC4/5HT1a, Fluo-4, counter-screen for TRPC4 inhibitor project, confirmation (AID 434978;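 active = primary screen active whose calcium signal fell more than 3 SD beyond the full-serotonin control mean in both duplicate plates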;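 as to outcome: serotonin given first at submaximal then at maximal dose after compound preincubation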); settings: Fluo-4 calcium flux, at 10 µM, serotonin added to trigger calcium flux; stronger effect = higher value
[14] = test system: TRPC4 (mouse), co-expressed with 5HT1a in HEK293; experiment: enhancement of serotonin-evoked TRPC4 response – cell-based, second counter screen, HEK293 TRPC4/5HT1a, Fluo-4, counter-screen for TRPC4 potentiator project, confirmation (AID 434979;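 active = signal rise over 3 SD above mean of control wells given weak agonist, in both repeats and first screen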); settings: Fluo-4 calcium flux, at 10 µM, serotonin added at its EC20 dose; stronger effect = higher value
[15] = nonspecific calcium rise without TRPC4 – cell-based, HEK293 mu-opioid receptor line, counter-screen for TRPC4 activator project, confirmation (AID 449723;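 active = hit in primary screen, with calcium signal over 5 SD above buffer well mean in both duplicates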;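 also: counter screen cells carry the mu-opioid receptor alone and lack TRPC4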); settings: HEK293 mu-opioid cells, Fluo-4 calcium fluorescence, at 10 µM; stronger effect = higher value
[16] = nonspecific potentiation of DAMGO calcium response – cell-based, HEK293 mu-opioid receptor line, counter-screen for TRPC4 allosteric potentiator project, confirmation (AID 449724;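 active = calcium signal rise more than 3 SD above the low-dose agonist control mean, in both duplicate plates and the primary screen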); settings: HEK293 mu-opioid receptor cells, Fluo-4 calcium flux, at 10 µM, compound added before EC20 DAMGO stimulus; stronger effect = higher value

Sequence of Short transient receptor potential channel 4 (Mus musculus) (Q9QUQ5 whole entry, looked up): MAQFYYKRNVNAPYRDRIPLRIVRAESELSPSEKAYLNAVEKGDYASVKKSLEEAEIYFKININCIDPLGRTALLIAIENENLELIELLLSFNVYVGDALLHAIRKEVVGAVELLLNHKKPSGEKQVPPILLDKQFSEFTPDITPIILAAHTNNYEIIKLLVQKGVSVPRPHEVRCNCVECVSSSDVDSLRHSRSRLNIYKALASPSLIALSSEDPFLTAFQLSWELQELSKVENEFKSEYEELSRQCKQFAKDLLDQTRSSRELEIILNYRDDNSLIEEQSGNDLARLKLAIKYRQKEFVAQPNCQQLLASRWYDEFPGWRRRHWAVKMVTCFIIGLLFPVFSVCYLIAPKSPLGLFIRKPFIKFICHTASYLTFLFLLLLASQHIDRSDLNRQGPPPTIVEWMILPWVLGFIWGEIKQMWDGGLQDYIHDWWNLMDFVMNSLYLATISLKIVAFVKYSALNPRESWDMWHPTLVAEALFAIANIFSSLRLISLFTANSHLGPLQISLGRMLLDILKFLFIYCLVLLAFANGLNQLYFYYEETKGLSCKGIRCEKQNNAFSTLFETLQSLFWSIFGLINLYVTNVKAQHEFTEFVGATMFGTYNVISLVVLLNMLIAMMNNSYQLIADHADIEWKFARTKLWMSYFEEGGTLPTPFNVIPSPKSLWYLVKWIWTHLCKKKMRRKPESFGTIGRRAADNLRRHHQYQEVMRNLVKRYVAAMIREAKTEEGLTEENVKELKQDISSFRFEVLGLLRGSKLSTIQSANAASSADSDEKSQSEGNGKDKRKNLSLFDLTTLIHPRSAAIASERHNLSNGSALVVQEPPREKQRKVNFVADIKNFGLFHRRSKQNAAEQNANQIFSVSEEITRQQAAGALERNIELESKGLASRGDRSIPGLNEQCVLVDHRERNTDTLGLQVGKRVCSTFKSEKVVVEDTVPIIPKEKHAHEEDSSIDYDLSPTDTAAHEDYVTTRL
Sequence of Short transient receptor potential channel 6 (Mus musculus) (Q61143 whole entry, looked up): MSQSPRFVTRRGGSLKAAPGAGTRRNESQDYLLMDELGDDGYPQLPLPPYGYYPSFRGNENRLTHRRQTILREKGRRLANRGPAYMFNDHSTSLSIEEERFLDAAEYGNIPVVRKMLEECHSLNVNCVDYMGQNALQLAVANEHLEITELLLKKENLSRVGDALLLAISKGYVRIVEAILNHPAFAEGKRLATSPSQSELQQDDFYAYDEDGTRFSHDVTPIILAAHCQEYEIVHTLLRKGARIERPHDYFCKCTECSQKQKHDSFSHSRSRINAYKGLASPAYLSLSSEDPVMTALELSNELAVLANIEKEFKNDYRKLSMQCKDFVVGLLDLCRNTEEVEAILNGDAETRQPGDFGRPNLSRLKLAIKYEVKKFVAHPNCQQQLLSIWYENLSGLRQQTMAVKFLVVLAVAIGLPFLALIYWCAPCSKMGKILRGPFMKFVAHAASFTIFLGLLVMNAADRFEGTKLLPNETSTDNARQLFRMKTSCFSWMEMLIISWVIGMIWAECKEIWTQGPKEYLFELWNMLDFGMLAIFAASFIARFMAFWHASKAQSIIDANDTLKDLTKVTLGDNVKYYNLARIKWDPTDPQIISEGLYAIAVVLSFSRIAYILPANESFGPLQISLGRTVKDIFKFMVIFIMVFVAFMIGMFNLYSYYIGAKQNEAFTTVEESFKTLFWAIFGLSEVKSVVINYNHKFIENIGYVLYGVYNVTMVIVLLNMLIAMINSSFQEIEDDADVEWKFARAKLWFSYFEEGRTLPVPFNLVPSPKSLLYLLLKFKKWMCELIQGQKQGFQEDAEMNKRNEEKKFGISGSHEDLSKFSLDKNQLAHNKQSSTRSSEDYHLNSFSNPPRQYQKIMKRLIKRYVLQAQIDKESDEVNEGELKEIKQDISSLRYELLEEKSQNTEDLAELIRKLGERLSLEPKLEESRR

CCOC(=O)CSc1nc2c(sc(=S)n2Cc2ccco2)c(=O)n1-c1ccccc1
inactive: outcome [1] | outcome [2] | outcome [3] | outcome [4] | outcome [7] | outcome [8] | outcome [9] | outcome [10] | outcome [11] | outcome [12] | outcome [13] | outcome [14] | outcome [15] | outcome [16]
active: inhibition [5] 68% | inhibition [6] 42%

COc1cccc(N2CC(O)=C(c3nc4ccccc4c(=O)[nH]3)C2=N)c1
active: inhibition [5] 74% | inhibition [6] 47% | inhibition [13] 37.5%
inactive: outcome [1] | outcome [2] | outcome [3] | outcome [4] | outcome [7] | outcome [8] | outcome [9] | outcome [10] | outcome [11] | outcome [12] | outcome [14] | outcome [15] | outcome [16]

COCCn1c(SCc2ccc(OC)c(F)c2)nc2ccccc2c1=O
active: inhibition [5] 95% | inhibition [13] 16.1%
inactive: outcome [1] | outcome [2] | outcome [3] | outcome [4] | outcome [6] | outcome [7] | outcome [8] | outcome [9] | outcome [10] | outcome [11] | outcome [12] | outcome [14] | outcome [15] | outcome [16]

Cc1cc2cc(C#N)c(NCCNC(=S)NCCCN3CCOCC3)nc2cc1C
active: inhibition [5] 94% | inhibition [13] 26.6%
inactive: outcome [1] | outcome [2] | outcome [3] | outcome [4] | outcome [6] | outcome [7] | outcome [8] | outcome [9] | outcome [10] | outcome [11] | outcome [12] | outcome [14] | outcome [15] | outcome [16]

CCOC(=O)C1(Cc2cccc(OC)c2)CCN(Cc2ccc(OC)c(O)c2)CC1
inactive: outcome [1] | outcome [2] | outcome [3] | outcome [4] | outcome [5] | outcome [6] | outcome [7] | outcome [8] | outcome [9] | outcome [10] | outcome [11] | outcome [12] | outcome [13] | outcome [14] | outcome [15] | outcome [16]

O=C(O)c1ccc(CSc2nc(-c3ccc(Cl)cc3)cc(C(F)(F)F)n2)cc1
inactive: outcome [1] | outcome [2] | outcome [3] | outcome [4] | outcome [6] | outcome [7] | outcome [8] | outcome [9] | outcome [10] | outcome [11] | outcome [12] | outcome [14] | outcome [15] | outcome [16]
active: inhibition [5] 77% | inhibition [13] 19.2%

c1ccc2[nH]c(CCCCc3nc4ccccc4[nH]3)nc2c1
active: inhibition [5] 85% | inhibition [6] 55% | inhibition [13] 40.6%
inactive: outcome [1] | outcome [2] | outcome [3] | outcome [4] | outcome [7] | outcome [8] | outcome [9] | outcome [10] | outcome [11] | outcome [12] | outcome [14] | outcome [15] | outcome [16]

CC(OC(=O)CNC(=O)c1ccccc1F)C(=O)Nc1nc(-c2ccccc2)cs1 (centres undefined)
active: inhibition [5] 78% | inhibition [13] 44.3%
inactive: outcome [1] | outcome [2] | outcome [3] | outcome [4] | outcome [6] | outcome [7] | outcome [8] | outcome [9] | outcome [10] | outcome [11] | outcome [12] | outcome [14] | outcome [15] | outcome [16]

COc1ccccc1N1CCN(CCCNC(=O)Nc2ccccc2)CC1
active: inhibition [5] 95% | inhibition [6] 61% | inhibition [13] 22.6%
inactive: outcome [1] | outcome [2] | outcome [3] | outcome [4] | outcome [7] | outcome [8] | outcome [9] | outcome [10] | outcome [11] | outcome [12] | outcome [14] | outcome [15] | outcome [16]

CNC(=S)N1CCN(C(c2ccccc2)c2ccccc2)CC1
active: activation [1] 223% | inhibition [5] 93%
inactive: outcome [2] | outcome [3] | outcome [4] | outcome [6] | outcome [7] | outcome [8] | outcome [9] | outcome [10] | outcome [11] | outcome [12] | outcome [13] | outcome [14] | outcome [15] | outcome [16]

OCCCNc1c2ccccc2nc2ccccc12
inactive: outcome [1] | outcome [2] | outcome [3] | outcome [4] | outcome [6] | outcome [7] | outcome [8] | outcome [10] | outcome [11] | outcome [12] | outcome [14] | outcome [15] | outcome [16]
active: inhibition [5] 92% | inhibition [9] 39.5% | inhibition [13] 41.8%

Cc1n[nH]c(C)c1CCCCOc1ccccc1F
active: inhibition [5] 98% | inhibition [6] 65% | inhibition [13] 28.3%
inactive: outcome [1] | outcome [2] | outcome [3] | outcome [4] | outcome [7] | outcome [8] | outcome [9] | outcome [10] | outcome [11] | outcome [12] | outcome [14] | outcome [15] | outcome [16]

O=C(Nc1ccccc1)N1CCN2C(=O)c3ccccc3C12c1ccccc1 (centres undefined)
active: inhibition [5] 85% | inhibition [6] 62%
inactive: outcome [1] | outcome [2] | outcome [3] | outcome [4] | outcome [7] | outcome [8] | outcome [9] | outcome [10] | outcome [11] | outcome [12] | outcome [13] | outcome [14] | outcome [15] | outcome [16]

Cc1cc(C)c2c(=O)n(CC(=O)NCCCN3CCN(c4ccccc4F)CC3)sc2n1
active: inhibition [5] 90% | inhibition [6] 55%
inactive: outcome [1] | outcome [2] | outcome [3] | outcome [4] | outcome [7] | outcome [8] | outcome [9] | outcome [10] | outcome [11] | outcome [12] | outcome [13] | outcome [14] | outcome [15] | outcome [16]
